Entries with a potency or affinity are not part of this list. Values without a mark were called inactive. No rule for the calls is given here.
Test: toxicity toward immortalized ovarian surface epithelium – cell-based, plate reader, dry powder samples, cytotoxicity control for PAX8 inhibitor project, dose response (AID 743045);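 also: 0% = neutral control median and -100% = positive control median; more negative values mean more cell killing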
Settings: IOSE-T80 ovarian epithelial cells; series mostly up to 35 µM; activity change, negative = cytotoxicity: at the top concentration

Going from `COc1ccc2c3c([nH]c2c1)[C@H](CO)N(C(=O)Nc1cccc(F)c1)CC31CCN(S(=O)(=O)c2cccc(C)c2)CC1` to `Cc1cccc(S(=O)(=O)N2CC[C@@H]3[C@H](CO)N(C)c4ccc(-c5ccc(C#N)cc5)cc4[C@@H]32)c1`, the “activity change, negative = cytotoxicity” value falls from 24% to 19.3%.

Compared with `COc1ccc(-c2ccc3c(c2)[C@@H]2[C@@H](CCN2S(=O)(=O)c2ccc(OC)cc2)[C@@H](CO)N3C)cc1`, `C[C@H](CO)N1C[C@H](C)[C@H](CN(C)S(=O)(=O)c2ccc(Cl)cc2)OCCCC[C@H](C)Oc2ccc(NS(=O)(=O)c3ccc(Cl)cc3)cc2C1=O` is lower in “activity change, negative = cytotoxicity” value: 22.7% for the first, 0.471% for the second.

Going from `C[C@@H]1CN([C@H](C)CO)C(=O)c2cc(NC(=O)Nc3ccccc3)ccc2O[C@@H](C)CCCCO[C@@H]1CN(C)CC1CCCCC1` to `C[C@@H]1CCCCO[C@H](CN(C)Cc2ccccc2)[C@@H](C)CN([C@@H](C)CO)C(=O)c2cc(NC(=O)Nc3ccc(C(F)(F)F)cc3)ccc2O1`, the “activity change, negative = cytotoxicity” value falls from 18.5% to -6.35%.

First: C[C@@H]1CN([C@H](C)CO)C(=O)CCCn2cc(nn2)CO[C@H]1CN(C)C(=O)Nc1ccc(-c2cccs2)cc1
Second: C[C@@H]1CCCCO[C@@H](CN(C)C(=O)c2ccccc2)[C@H](C)CN([C@H](C)CO)C(=O)c2cc(NC(=O)Nc3ccc(C(F)(F)F)cc3)ccc2O1
The “activity change, negative = cytotoxicity” value of the first is lower: 4.94% for the first, 11.1% for the second.

First: C[C@H]1CCCCO[C@H](CN(C)Cc2ccc(C(F)(F)F)cc2)[C@@H](C)CN([C@@H](C)CO)C(=O)c2cc(NS(=O)(=O)c3ccc(F)cc3)ccc2O1
Second: C[C@H]1CN([C@@H](C)CO)S(=O)(=O)c2ccc(C#Cc3ccc(F)cc3)cc2O[C@@H]1CN(C)C(=O)NC1CCCCC1
The “activity change, negative = cytotoxicity” value of the first is lower: 12.5% for the first, 26.8% for the second.

Source: PubChem BioAssay
